# DT40 TDP1 no CPT = qHTS for Inhibitors of human tyrosyl-DNA phosphodiesterase 1 (TDP1): qHTS in cells in absence of CPT. DT40 Tdp1-/- hTDP1 cells, no CPT, ATP luminescence, 48 h. Potency, µM (titrated, usually from 46.2 µM), without a hit: top-dose activity change, negative = growth inhibition, most hits filed as inhibitors. 420,000 compounds, 15% hits; further: on the % scale 0 is the no-effect control and ±100 the full control effect; nearly all actives have a fitted effect of over 55% in size
#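 Camptothecin absent (DMSO only). Human TDP1-complemented DT40 knockout cells, 400 cells/well, 37 °C for minimum 48 hr; ATP measured via CellTiter-Glo, 30 min dark incubation, luminescence.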
# TGFb SMAD3 inh = TGF-b pathway inhibition | HepG2 CAGA-GFP TGF-b/SMAD3 reporter, GFP fluorescence, 18 h; TGF-beta stimulated, 500 pg/mL final | Potency, µM (highest dose often 46.1 µM), for inactives: top-dose activity, negative = inhibition, hits mostly inhibitors | 410,000 compounds, 1.2% hits; further: on the % scale 0 is the no-effect control and ±100 the full control effect; nearly all actives have a fitted effect of over 65% in size
#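 Cell-based qHTS in HEPG2 carrying a CAGA-GFP Smad reporter; compounds added before 500 pg/mL final TGF-beta, 18 h incubation at 37 degrees C, GFP fluorescence quantified per cell by imaging cytometry.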
# HT1080-NT tox = kills 2HG-producing HT-1080-NT fibrosarcoma cells. Potency, µM (doses to about 46.1 µM), inactives show at the top dose activity, negative = less viability, actives largely listed as cytotoxic. HT-1080-NT fibrosarcoma viability, CellTiter-Glo ATP luminescence, 48 h. AID 686970. 360,000 compounds, 1.6% hits;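 further: NT is the 2HG producing partner of a matched IDH1 knockdown line; 0% = DMSO-treated cells and -100% = media-only wells without cells; nearly all actives have a fitted effect of over 55% in size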
#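 Read-out is CellTiter-Glo luminescence after 10 minutes at room temperature, following 48 hours' compound treatment of HT-1080-NT cells (750 cells/well, RPMI, 5% FBS, 37 degrees C).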
# HepG2 tox = kills HepG2 cells in TGF-b inhibitor counter-screen; HepG2 CAGA-GFP viability, ATP luminescence, 18 h; Potency, µM (doses to about 46.1 µM), inactives show at the top dose activity change, negative = cytotoxicity, actives largely listed as cytotoxic; 410,000 compounds, 0.76% hits
#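 CellTiter-Glo luminescence gave cytotoxicity after 18 hours at 37 degrees C. The cells were HepG2 CAGA-GFP in 1% FBS DMEM, stimulated with 500 pg/mL TGF-beta after compound addition. %Activity was normalised to no-cell wells (complete cell-killing) and DMSO (no toxicity), and curves were fitted and classified.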
# HT1080 IDH1KD tx = HT-1080 IDH1 knockdown cell toxicity (counter line); HT-1080 IDH1 knockdown viability, ATP luminescence, 48 h; Potency, µM (series often up to 46.1 µM), inactives show at the highest dose activity, negative = toxicity, hits mostly cytotoxic; 360,000 compounds, 2% hits;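 further: 0% = DMSO wells and -100% = cell-free medium wells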
#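 % activity derives from luminescence (CellTiter-Glo), normalised to DMSO and no-cell wells. HT-1080-IDH1KD cells, 750/well, had 48 h compound exposure at 37 °C.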
# TDP1 cell CPT = DT40-hTDP1 cell growth loss with CPT; chicken DT40 Tdp1-/-;hTDP1 cells + 20 nM CPT, ATP luminescence, 48 h; Potency, µM (series often up to 46.2 µM), for inactives: at the highest dose activity change, negative = growth inhibition, usual class: inhibitors; 420,000 compounds, 12% hits; further: on the % scale 0 is the no-effect control and ±100 the full control effect; nearly all actives have a fitted effect of over 55% in size
#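 Cell growth measured by CellTiter-Glo luminescence after a minimum 48 h, 37 C compound exposure with 20 nM CPT in Tdp1-knockout DT40 cells stably expressing hTDP1, seeded 400/well; qHTS titration format.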
# Active calls of the source: *; ? = inconclusive; · = no result shown; [ ] = another dose, or the depositor's remark. Shown are actives, neighbours in structure and some others; about 17% of the full set was active somewhere. The call rests on the fitted dose curve; in most records, active means well fitted curve in the direction sought with a large enough effect; inconclusive means small, poorly fitted or top-dose-only effect, or another doubt; inactive means no such curve, though single readings can be large; an effect the other way counts as inactive or inconclusive. Potency means the concentration at half of the fitted maximal effect.
SMILES,DT40 TDP1 no CPT,TGFb SMAD3 inh,HT1080-NT tox,HepG2 tox,HT1080 IDH1KD tx,TDP1 cell CPT
COC(=O)C1CN(C#N)N(c2ccc(Cl)cc2)C12c1ccccc1-c1ccccc12 (configuration not stated),2.9µM*,5µM*,3.3µM*,3.5µM*,3.7µM*,3.3µM*
O=C1C2CCN(CC2)C1Cc1ccc(OCCOc2ccccc2)cc1 (configuration not stated),?,-6%,-7%,-3%,-16%,29µM*
COc1ccc(-c2noc(CN3C(=O)c4ccccc4C3=O)n2)cc1,-5%,?,0%,-11%,-4%,0%
CCN1C[C@@]2(OC(=O)c3ccccc3NC(C)=O)CCC(OC)[C@@]34C5CC6C(OC)C[C@@](O)(C(CC23)[C@@H]14)C5(O)C6OC (some centres not stated),4%,·,·,·,·,-3%
O=[N+]([O-])c1ccc2c(c1)C(c1ccccc1)=NCCN2,-27%,0%,-21%,-12%,-19%,-10%
CN1CCc2nc(SCc3cccc(Br)c3)c(C#N)cc2C1,18µM*,-19%,?,11%,?,?
O=P(c1ccccc1)(c1ccccc1)N(c1ccccc1)c1ccccc1,4.6µM*,-16%,-13%,-25%,?,2.9µM*
COc1ccc2c(c1OC)CN1CCc3cc4c(cc3[C@H]1C2)OCO4,13µM*,?,0%,-29%,0%,15µM*
COC(=O)C1=C(c2cc3ccccc3s2)C[C@@H]2CC[C@H]1N2C(=O)NC1CCCCC1,?,?,-12%,-45%,-22%,18µM*
Cc1ncoc1C(=O)NCC1=C(c2ccc3ccccc3c2)C[C@@H]2CC[C@H]1N2Cc1ccco1,?,-18%,-18%,-38%,2%,?
CCN(CC)c1ccc(CN2CC=C(c3ccc(F)cc3)CC2)cc1,18µM*,?,?,-78%,?,18µM*
CCN[C@@H](C)Cc1ccccc1,3%[92.5 µM],·,·,·,·,13%[92.5 µM]
CC(NC(=O)CNC(=S)N(Cc1ccccc1)Cc1cccnc1)c1ccccc1 (configuration not stated),?,12%,-1%,-20%,0%,?
O=C(Oc1c(Cl)cc(Cl)c2ccccc12)N1CCCCC1,?,?,-17%,-37%,-24%,?
CCCCOP(=O)(c1ccc(N(C)C)cc1)C(O)c1ccc(OC)c(OC)c1 (configuration not stated),-25%,15%,10%,-21%,2%,-4%
COC(=O)C1=C(c2ccc(OC(F)(F)F)cc2)C[C@@H]2CC[C@H]1N2C(=O)NCCOc1ccccc1,18µM*,?,-18%,-24%,-20%,23µM*
O=c1[nH]c(=O)n(-c2ccc(Cl)cc2)c(O)c1C=Nc1ccc(S(=O)(=O)Nc2nccs2)cc1,4%,10%,0%,25%,-1%,-6%
NC(=O)c1cn(C2CCCCC2)c2ccccc2c1=O,-8%,0%,-2%,-1%,-6%,?
COC(=O)C1=C(c2ccc(OC(F)(F)F)cc2)C[C@@H]2CC[C@H]1N2C(=O)NC(C)C,21µM*,-5%,12%,-13%,15%,16µM*
CC(C)(C)NCC(O)c1cc(Cl)c(N)c(C(F)(F)F)c1 (configuration not stated),-16%,·,·,·,·,14%
Cc1nc2cc(C(F)(F)F)ccc2n1C1CCN(Cc2nnnn2Cc2ccc3c(c2)OCO3)CC1,16µM*,?,23µM*,-37%,29µM*,29µM*

# High-throughput results deposited in PubChem by National Center for Advancing Translational Sciences (NCATS).
